# CBFb-RUNX1 inh: inhibitors of human CBF-beta and RUNX1 interaction | Q01196+Q13951 | Potency, µM (top dose mostly 59.8 µM), without a hit: at the top dose activity, negative = inhibition, actives largely listed as inhibitors | AID 1477 | 230,000 tested, under 10 active | AlphaScreen CBFb-His/RUNX1-biotin binding, biochemical; also: % of control where 0% means no effect
#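 CBFb-His/RUNX1-biotin, 30 nM each, preincubated 20 min RT; compound 15 min RT; Ni + streptavidin beads 50 ng each, 90 min RT; AlphaScreen read.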
# PNC assembly inh: blocks assembly of the perinucleolar compartment; PC3M PTB-GFP, PNC prevalence imaging, 16 h; hits give low values; activity change (PNC), negative = inhibition, % at 10 µM; 3.1% of 140,000 active; AID 2417;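 active = readout at or below -70, meaning at least 70% loss of cells showing the perinucleolar compartment, a nuclear body marking cancer cells; inconclusive = readout between -30 and a set limit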;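 also: plate controls were DMSO wells for no effect and camptothecin positive control wells for full effect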
#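 PC3M cells stably expressing PTB-GFP, 750–1000 cells/well, treated 16 h at 37 °C with compound (23 nl of library stock), in duplicate. After paraformaldehyde fixation and Hoechst stain, imaged at 20x; PNC prevalence scored by image analysis.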
# HPGD inh: blocks human HPGD enzyme activity; purified HPGD, NADH fluorescence kinetic, PGE2 substrate; Potency, µM, for the others: at the highest dose activity change, negative = inhibition, usual class: inhibitors; 4.3% of 150,000 active; active = well fitted inhibition curve with a large enough effect, not every such curve was filed as active; inconclusive = small, poorly fitted or top-dose-only effect, or another doubt; inactive = no such curve, though single readings can be large or run the other way; also: potency is read from the fitted curve at half-maximal effect; % is scaled to controls: 0 for no effect and ±100 for the full control effect
#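 20 nM HPGD preincubated 15 min at room temperature with compound in 50 mM Tris-HCl pH 8, 0.01% Tween 20. Started with 1 mM NAD+ and 30 uM prostaglandin E2; NADH fluorescence (360/450 nm) read 5 times over 30-s intervals, last minus first.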
# HTT aggregate: inhibitors of mutant huntingtin aggregate formation in PC12 cells. PC12 HttQ103-GFP aggregates, Acumen cytometry, 40 h. Potency, µM (series often up to 46.1 µM), for the others: at the top dose activity change, negative = inhibition, hits mostly inhibitors. 1.1% of 220,000 active. AID 1688; also: potency is read from the fitted curve at half-maximal effect; % is scaled to controls: 0 for no effect and ±100 for the full control effect; nearly all actives have a fitted effect of over 60% in size
#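 PC12 cells stably carrying ecdysone-inducible HTT exon 1 Q103–GFP were induced with tebufenozide (100 nM final) and treated with library compounds in titration. GFP aggregates in lysates were counted by laser scanning cytometry.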
# ALDH1A1 block: inhibitors of human aldehyde dehydrogenase 1A1 | P00352 | Purified ALDH1A1, NADH fluorescence, propionaldehyde substrate | 7.3% of 220,000 active | Potency, µM (titrated, usually from 75.3 µM), without a hit: at the highest dose activity, negative = inhibition, usual class: inhibitors; active = well fitted inhibition curve with a large enough effect, not every such curve was filed as active; inconclusive = small, poorly fitted or top-dose-only effect, or another doubt; inactive = no such curve, though single readings can be large or run the other way;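 also: potency is read from the fitted curve at half-maximal effect; plate controls were no enzyme wells and a reference inhibitor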
# Target sequence (P00352 whole entry, looked up): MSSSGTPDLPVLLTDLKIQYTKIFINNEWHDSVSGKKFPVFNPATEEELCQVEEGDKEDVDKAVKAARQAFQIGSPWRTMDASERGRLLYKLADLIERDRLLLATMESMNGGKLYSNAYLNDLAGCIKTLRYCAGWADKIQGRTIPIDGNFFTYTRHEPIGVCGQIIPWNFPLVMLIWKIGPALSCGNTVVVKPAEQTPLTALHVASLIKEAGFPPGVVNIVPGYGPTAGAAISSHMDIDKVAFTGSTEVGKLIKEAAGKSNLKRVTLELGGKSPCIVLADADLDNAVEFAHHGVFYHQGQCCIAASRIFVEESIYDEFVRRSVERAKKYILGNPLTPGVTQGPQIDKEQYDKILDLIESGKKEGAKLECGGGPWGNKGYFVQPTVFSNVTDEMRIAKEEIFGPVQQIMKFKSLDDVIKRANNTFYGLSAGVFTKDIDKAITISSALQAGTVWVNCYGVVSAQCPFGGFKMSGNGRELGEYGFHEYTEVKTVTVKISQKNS
# HTT cytoprotect: protects HTT-Q103 PC12 cells, measured by ATP. PC12 HTT-Q103 induced, cytoprotection, ATP luminescence, 40 h. Potency, µM (titrated, usually from 56.4 µM), inactives show cytoprotection (ATP increase), most hits filed as activators. 0.14% of 230,000 active; also: potency is read from the fitted curve at half-maximal effect; % of control where 0% means no effect; nearly all actives have a fitted effect of over 45% in size
#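 Stable PC12 Q103-GFP cells in serum-supplemented, phenol red-free DMEM; induction by tebufenozide at 100 nM final; compound dose series; cell viability quantified luminescently from ATP.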
# * hit, by the source's call; ? = inconclusive; . = no result given; ! = not active in a repeat; [ ] = remark or other dose. This is a sample that favours compounds with a hit; in the whole collection about 11% have one here. Unless noted, calls follow the shape of the dose curve; as a rule, active = well fitted curve in the direction sought with a large enough effect; inconclusive = small, poorly fitted or top-dose-only effect, or another doubt; inactive = no such curve, though single readings can be large; an effect the other way counts as inactive or inconclusive.
SMILES,CBFb-RUNX1 inh,PNC assembly inh,HPGD inh,HTT aggregate,ALDH1A1 block,HTT cytoprotect
CCCCCCOc1ccc(C(=O)n2cnc(N)n2)cc1,0%,-26,-18%,.,?,13µM*
CN1CCN(c2ccc(S(=O)(=O)C(F)(F)F)cc2[N+](=O)[O-])CC1,1%,-98*,-10%,21%,13%,20%[10 µM]
CSc1ncc(/C=C2/C(=O)NC(=O)N(c3ccc(C(C)C)cc3)C2=O)cn1,2%,54,?,?,14µM*,-19%[10 µM]
O=C1C(Cl)=C(N2CCCCCC2)C(=O)N1c1ccccc1,2%,?,16µM*,19%,?,-8%
C[C@@H](NC(=O)[C@@H](N)Cc1ccc(O)cc1)C(=O)NCC(=O)N(C)[C@@H](Cc1ccccc1)C(=O)NCCO,7%,.,.,.,.,.
CC1=CC(c2ccccc2)NC(=S)N1 (configuration not stated),5%,131,13µM*,-1%,7.1µM*,16%[10 µM]
[Cl-].[Cl-].[Hg+2],3%[21.7 µM],.,0.1µM*,4µM*,0.14µM*,-75%
Oc1ccc2c3c1O[C@H]1c4[nH]c5ccccc5c4C[C@]4(O)[C@H](C2)N(CC2CC2)CC[C@@]314,1%[21.7 µM],.,-7%,.,-4%,-17%
CN(N=O)c1cc(O)ccc1O,.,.,14µM*,.,20µM*,-12%[1.9 µM]
O=C1C=C2C=C[C@H]3C[C@@]2(O1)[C@H]1CCCCN31,-13%[21.7 µM],.,-2%,.,0%[20.9 µM],6.3µM*
COC(=O)CCCc1[se]c2ccccc2c1I,-8%,.,22µM*,.,32µM*,-68%
Cc1ccccc1-n1c(O)c(/C=N/Nc2nc3c(c(=O)n(C)c(=O)n3C)n2C)c(=O)[nH]c1=S,?,25,-19%,-7%,13µM*,13%[10 µM]
Cc1cc(NC(=O)COC(=O)c2c(C)nn(Cc3ccccc3)c2C)no1,1%,?,-1%,9%[9.22 µM],5%,12%
CC(C)[C@@H](C)/C=C\[C@@H](C)[C@@H]1CC[C@H]2C3=CC=C4C[C@@H](O)CC[C@]4(C)[C@H]3CC[C@]21C,.,.,-4%,.,-8%[13.5 µM],-6%[10 µM]
CC1CC(C)CN(CC(=O)c2ccc(OC(F)F)cc2)C1 (configuration not stated),-16%,?,-9%,10%,1.3µM*,6%[10 µM]
O=C(CCCN1CCC2(CC1)C(=O)N(Cc1cccc(F)c1)CN2c1ccccc1)c1ccc(F)cc1,-12%,.,-9%,.,-4%,-109%
CNC(=O)O/N=C(/C)SC,.,.,-4%,.,-3%,.
CC1N(P(=O)(c2ccccc2)c2ccccc2)CC(O)(c2ccccc2)CC12CC2 (configuration not stated),7%,.,-7%,.,-3%,1%
CCNCCC1(CC)C(=O)NC(=O)NC1=O,.,.,-3%,.,4%[13.5 µM],-14%[10 µM]
Nc1c(C(=O)NCc2ccco2)c2nc3ccccc3nc2n1CCN1CCCCC1,5%,?,?,3.2µM*,?,-65%
O=[N+]([O-])c1cccc(CN2CCN(Cc3ccc(Cl)cc3)CC2)c1,-13%,.,.,1%,?,-19%
Oc1ccc2c3c1O[C@H]1c4oc5ccccc5c4C[C@]4(O)[C@H](C2)N(CC2CC2)CC[C@@]314,6%[21.7 µM],.,-6%,.,3%,?
C[C@@]12CC[C@H](O)C[C@@H]1CC[C@H]1[C@H]2C[C@@H](O)[C@]2(C)[C@@H](C3=CC(=O)OC3)CC[C@@]12O,.,.,.,.,.,-26%
O=C1C=C2C=C[C@H]3C[C@]2(O1)[C@@H]1CCCCN13,8%[2.36 µM],19,1%,.,11%,.
CCN(CC)c1ccc(CN(C)CCc2ccc(OC)c(OC)c2)cc1,-3%,19,6%,-5%,13µM*,-9%
CC(ON1CC1(C(F)(F)F)C(F)(F)F)(C(N)=O)C(N)=O (configuration not stated),7%,-93*,-5%,-8%,8%,.
Nc1ccc(S(=O)(=O)c2ccc(NCN3C(=O)NC(=O)C(=O)C3=O)cc2)cc1,.,.,-18%,.,9%[13.5 µM],-8%[10 µM]
CC(C)C(O)(C(=O)OC[C@@H]1CC[N+]2([O-])CCCC12)C(C)O (some centres not stated),1%,.,-3%,.,8%,-17%

# Bioassay records (PubChem BioAssay)
